Results on 40 compounds are retold here after PubChem BioAssay (NCATS).

Where “and” joins values, the source holds several entries; their conditions need not be identical. Identical values can stand only once. Results filed as inconclusive are left out. Where a call stands in place of a potency, no number is given. Calls of active or inactive are those of the source. Calls come from the whole dose curve; as a rule, active = well fitted curve in the direction sought with a large enough effect; inconclusive = small, poorly fitted or top-dose-only effect, or another doubt; inactive = no such curve, though single readings can be large; an effect the other way counts as inactive or inconclusive.
Note: nearly all actives have a fitted effect of over 70% in size.
Potency is the fitted concentration of half-maximal effect.

The nature of one experiment: Primary qHTS for inhibitors of nuclear receptor binding SET domain protein 2 (NSD2) in an isogenic RCH-ACV NSD2 p.E1099K mutant (9B) (AID 1645876). Conditions: RCH-ACV NSD2 E1099K (9B) viability, CellTiter-Glo, 72 h; series mostly up to 44.9 µM.
In the case of `NC(=O)c1cccc2cn(-c3ccc(C4CCCNC4)cc3)nc12` (stereo not given), the Potency is 3.25 µM (active).
As for `CN1CCN(Cc2ccc(-c3cnc4[nH]cc(-c5ccc6[nH]ccc6c5)c4c3)cc2)CC1`, the Potency is 1.45 µM (active).
Regarding `Cc1cccc(Oc2cnc(=O)[nH]c2)c1`, the Potency entry was “inactive”.
On the same count and under the same terms, as for `CC(C)CCC(=O)CC1c2ccccc2C(=O)N1c1ccc2ccc(Cl)nc2n1` (stereo not given), the entry is “inactive”; as for `O=C(Nc1ccc(S(=O)(=O)Nc2nccs2)cc1)C(c1ccccc1)c1ccccc1`, “inactive”.
The same measure, in the same setting: as for `COCCOc1ccc(N2CCN(CCn3ncc4c3nc(N)n3nc(-c5ccco5)nc43)CC2)cc1`, the entry is “inactive”; as for `O=C(NCc1cccc(O)c1)Nc1nc(-c2ccncc2)cs1`, 9.34 µM (active).
Same read-out and setting: as for `CCN1CCN(Cc2ccc(NC(=O)c3ccc(C)c(/C=C/c4cnc5[nH]ccc5c4OC)c3)cc2C(F)(F)F)CC1`, the figure is 129 nM (active) and 1.05 µM (active); as for `C[C@@H]1CN(Cc2ccccc2)C[C@H]1c1nc2c(cnn2C2CCOCC2)c(=O)[nH]1`, “inactive”.
In the case of `CNCc1ccc(-c2cc(-c3nc(-c4ccc(S(=O)(=O)C(C)C)cc4)cnc3N)on2)cc1`, the Potency was 183 nM (active) and 83.3 nM (active).
Turning to `CNC(=S)NS(=O)(=O)c1cc(CCNC(=O)c2cc(Cl)ccc2OC)ccc1OC`, the Potency entry is “inactive”.
Same read-out and setting: as for `Cc1onc(C(=O)N2CCN(C(c3ccc(Cl)cc3)c3ccc(Cl)cc3)CC2)c1[N+](=O)[O-]`, the figure is 0.23 µM (active); as for `CC(C)(C)c1ccc(S(=O)(=O)NCc2ccc(C(=O)Nc3cccnc3)cc2)cc1`, 0.258 µM (active).
On the same count and under the same terms, as for `CN1CCc2nc(C(=O)N[C@@H]3C[C@@H](C(=O)N(C)C)CC[C@@H]3NC(=O)C(=O)Nc3ccc(Cl)cn3)sc2C1`, the entry is “inactive”.
On to `O=C(Nc1nc2ccccc2n1CCc1ccccc1)c1ccccc1`, for which the Potency was 6.49 µM (active).
For `O=C(CCCCN1CCOCC1)Nc1ccc(-c2cccnc2)cc1`, the Potency result is “inactive”.
Same read-out and setting: as for `CCOc1ccc(NC(=S)N2CCC(C(O)(c3ccccc3)c3ccccc3)CC2)cc1`, the entry is “inactive”; as for `Cc1cc(Nc2ncc3cc(-c4c(Cl)cccc4Cl)c(=O)n(C)c3n2)ccc1F`, 0.728 µM (active); as for `NCc1ccc(Nc2ncc(F)c(Nc3ccccc3)n2)cc1`, 3.25 µM (active).
Still for that read-out and setting: as for `CC(C)[C@@H](CS(=O)(=O)C(C)C)N1C(=O)[C@@](C)(CC(=O)O)C[C@H](c2cccc(Cl)c2)[C@H]1c1ccc(Cl)cc1`, the figure is 1.15 µM (active) and 833 nM (active); as for `CCCN1CCN(c2ccc(C(=O)NC3(C(=O)NCC#N)CCCCC3)cc2)CC1`, “inactive”; as for `c1ccc(N2CCN(CCc3nn[nH]n3)CC2)cc1`, “inactive”.
Same read-out and setting: as for `Cn1c2ccc(F)cc2c2c(C(=O)N3CCCC3)cn(-c3ccccc3)c(=O)c21`, the entry is “inactive”; as for `CC(NC(=O)C(O)C(C)C)C(=O)NC1C(=O)N(C)CCc2ccccc21` (stereo not given), “inactive”; as for `CCO[C@@H]1OC(=O)C[C@@H]1NC(=O)[C@@H]1CCCN1C(=O)[C@@H](NC(=O)c1ccc(N)c(Cl)c1)C(C)(C)C`, “inactive”.
`COc1ccccc1Oc1ccc(N(Cc2cccnc2)S(=O)(=O)CC(F)(F)F)cc1`: the Potency entry was “inactive”.
Same read-out and setting: as for `CCc1cc(CN2CC(C(=O)O)C2)sc1-c1noc(-c2ccc(Oc3ccccc3)cc2)n1`, the figure is 10 µM (active); as for `CC(C)(C)c1cc(Br)cc([C@H](CC(=O)O)NC(=O)CNC(=O)c2cc(O)cc(NC3=NCC(O)CN3)c2)c1` (stereo not given in full), “inactive”; as for `COc1cc(N2CCOCC2)ccc1Nc1ncc(Cl)c(Nc2ccccc2NS(C)(=O)=O)n1`, 1.15 µM (active).
With `COc1ccc(Oc2cc(C)c(-c3csc(NC(=O)c4ccncc4)n3)c(C)c2)cc1`, the Potency is 0.163 µM (active).
The same measure, in the same setting: as for `COc1cccc(C(=O)N2CCN(C(=O)COc3cccc(C)c3)CC2)c1OC`, the entry is “inactive”; as for `CCNC(=O)Nc1ncc(-c2cc(-c3c(C)cc(OC)cc3C)nc(-c3cnccn3)n2)s1`, “inactive”; as for `N#Cc1ccc(C(=O)N2CCC3(CC2)N=C(N)c2c(F)ccc(F)c2N3)cn1`, “inactive”.
As to `COc1ccc(-c2ccc3c(N4CCOCC4)nc(N4CC(C)OC(C)C4)nc3n2)cc1CO` (stereo not given), the Potency is 0.205 µM (active).
Still for that read-out and setting: as for `O=C(NCc1ccccn1)Nc1nnc(-c2ccco2)o1`, the entry is “inactive”; as for `NC1CCC(Nc2cc(-c3cccc(NCc4cccc(F)c4)n3)c(Cl)cn2)CC1` (stereo not given), 0.0817 µM (active).
Still for that read-out and setting: as for `CNC(=O)c1ccccc1Nc1nc(Nc2ccc3c(c2OC)CCCC(N2CCN(CCO)CC2)C3)ncc1Cl` (stereo not given), the figure is 6.49 µM (active); as for `O=C1CC2(CCCC2)[C@H](O)C(=O)N1CCCCN1CCN(c2ncccn2)CC1`, “inactive”; as for `Cc1ccccc1-n1c([C@H](C)Nc2nc(N)nc3nc[nH]c23)nc2cccc(C)c2c1=O`, 0.0649 µM (active).
On the same count and under the same terms, as for `Cn1c(=O)n(-c2ccc(C(C)(C)C#N)cc2)c2c3cc(C#Cc4cccnc4)ccc3ncc21`, the figure is 0.0178 µM (active).

Another experiment is described as follows: Primary qHTS for inhibitors of nuclear receptor binding SET domain protein 2 (NSD2) in an RCH-ACV wild type WT cells (2C) (AID 1645877). Conditions: RCH-ACV (leukaemia line) NSD2 WT (2C) viability, CellTiter-Glo, 72 h; series mostly up to 44.9 µM. For orientation: Quantitative high-throughput screening tests each substance at several concentrations.
Consider `NC(=O)c1cccc2cn(-c3ccc(C4CCCNC4)cc3)nc12` (stereo not given), for which the Potency was 2.05 µM (active).
Still for that read-out and setting: as for `CN1CCN(Cc2ccc(-c3cnc4[nH]cc(-c5ccc6[nH]ccc6c5)c4c3)cc2)CC1`, the figure is 1.45 µM (active); as for `Cc1cccc(Oc2cnc(=O)[nH]c2)c1`, “inactive”; as for `CC(C)CCC(=O)CC1c2ccccc2C(=O)N1c1ccc2ccc(Cl)nc2n1` (stereo not given), “inactive”.
Same read-out and setting: as for `O=C(Nc1ccc(S(=O)(=O)Nc2nccs2)cc1)C(c1ccccc1)c1ccccc1`, the entry is “inactive”; as for `COCCOc1ccc(N2CCN(CCn3ncc4c3nc(N)n3nc(-c5ccco5)nc43)CC2)cc1`, “inactive”.
For `O=C(NCc1cccc(O)c1)Nc1nc(-c2ccncc2)cs1`, the Potency is 2.35 µM (active).
The same measure, in the same setting: as for `CCN1CCN(Cc2ccc(NC(=O)c3ccc(C)c(/C=C/c4cnc5[nH]ccc5c4OC)c3)cc2C(F)(F)F)CC1`, the figure is 230 nM (active) and 1.18 µM (active); as for `C[C@@H]1CN(Cc2ccccc2)C[C@H]1c1nc2c(cnn2C2CCOCC2)c(=O)[nH]1`, “inactive”; as for `CNCc1ccc(-c2cc(-c3nc(-c4ccc(S(=O)(=O)C(C)C)cc4)cnc3N)on2)cc1`, 183 nM (active) and 93.4 nM (active).
Take `CNC(=S)NS(=O)(=O)c1cc(CCNC(=O)c2cc(Cl)ccc2OC)ccc1OC`: the Potency entry is “inactive”.
`Cc1onc(C(=O)N2CCN(C(c3ccc(Cl)cc3)c3ccc(Cl)cc3)CC2)c1[N+](=O)[O-]`: the Potency is 0.145 µM (active).
On the same count and under the same terms, as for `CC(C)(C)c1ccc(S(=O)(=O)NCc2ccc(C(=O)Nc3cccnc3)cc2)cc1`, the figure is 0.163 µM (active); as for `CN1CCc2nc(C(=O)N[C@@H]3C[C@@H](C(=O)N(C)C)CC[C@@H]3NC(=O)C(=O)Nc3ccc(Cl)cn3)sc2C1`, “inactive”; as for `O=C(Nc1nc2ccccc2n1CCc1ccccc1)c1ccccc1`, 5.15 µM (active).
Still for that read-out and setting: as for `O=C(CCCCN1CCOCC1)Nc1ccc(-c2cccnc2)cc1`, the entry is “inactive”; as for `CCOc1ccc(NC(=S)N2CCC(C(O)(c3ccccc3)c3ccccc3)CC2)cc1`, “inactive”; as for `Cc1cc(Nc2ncc3cc(-c4c(Cl)cccc4Cl)c(=O)n(C)c3n2)ccc1F`, 0.817 µM (active).
Regarding `NCc1ccc(Nc2ncc(F)c(Nc3ccccc3)n2)cc1`, the Potency is 4.09 µM (active).
The same measure, in the same setting: as for `CC(C)[C@@H](CS(=O)(=O)C(C)C)N1C(=O)[C@@](C)(CC(=O)O)C[C@H](c2cccc(Cl)c2)[C@H]1c1ccc(Cl)cc1`, the figure is 515 nM (active) and 662 nM (active); as for `CCCN1CCN(c2ccc(C(=O)NC3(C(=O)NCC#N)CCCCC3)cc2)CC1`, “inactive”; as for `c1ccc(N2CCN(CCc3nn[nH]n3)CC2)cc1`, “inactive”.
Still for that read-out and setting: as for `Cn1c2ccc(F)cc2c2c(C(=O)N3CCCC3)cn(-c3ccccc3)c(=O)c21`, the entry is “inactive”; as for `CC(NC(=O)C(O)C(C)C)C(=O)NC1C(=O)N(C)CCc2ccccc21` (stereo not given), “inactive”.
The same measure, in the same setting: as for `CCO[C@@H]1OC(=O)C[C@@H]1NC(=O)[C@@H]1CCCN1C(=O)[C@@H](NC(=O)c1ccc(N)c(Cl)c1)C(C)(C)C`, the entry is “inactive”; as for `COc1ccccc1Oc1ccc(N(Cc2cccnc2)S(=O)(=O)CC(F)(F)F)cc1`, “inactive”.
For `CCc1cc(CN2CC(C(=O)O)C2)sc1-c1noc(-c2ccc(Oc3ccccc3)cc2)n1`, the Potency is 10 µM (active).
The same measure, in the same setting: as for `CC(C)(C)c1cc(Br)cc([C@H](CC(=O)O)NC(=O)CNC(=O)c2cc(O)cc(NC3=NCC(O)CN3)c2)c1` (stereo not given in full), the entry is “inactive”.
On to `COc1cc(N2CCOCC2)ccc1Nc1ncc(Cl)c(Nc2ccccc2NS(C)(=O)=O)n1`, for which the Potency is 1.83 µM (active).
For the compound `COc1ccc(Oc2cc(C)c(-c3csc(NC(=O)c4ccncc4)n3)c(C)c2)cc1`, the Potency was 0.916 µM (active).
Same read-out and setting: as for `COc1cccc(C(=O)N2CCN(C(=O)COc3cccc(C)c3)CC2)c1OC`, the entry is “inactive”; as for `CCNC(=O)Nc1ncc(-c2cc(-c3c(C)cc(OC)cc3C)nc(-c3cnccn3)n2)s1`, “inactive”; as for `N#Cc1ccc(C(=O)N2CCC3(CC2)N=C(N)c2c(F)ccc(F)c2N3)cn1`, “inactive”.
Still for that read-out and setting: as for `COc1ccc(-c2ccc3c(N4CCOCC4)nc(N4CC(C)OC(C)C4)nc3n2)cc1CO` (stereo not given), the figure is 0.291 µM (active); as for `O=C(NCc1ccccn1)Nc1nnc(-c2ccco2)o1`, “inactive”.
On the same count and under the same terms, as for `NC1CCC(Nc2cc(-c3cccc(NCc4cccc(F)c4)n3)c(Cl)cn2)CC1` (stereo not given), the figure is 0.0728 µM (active).
For the compound `CNC(=O)c1ccccc1Nc1nc(Nc2ccc3c(c2OC)CCCC(N2CCN(CCO)CC2)C3)ncc1Cl` (stereo not given), the Potency is 7.28 µM (active).
Same read-out and setting: as for `O=C1CC2(CCCC2)[C@H](O)C(=O)N1CCCCN1CCN(c2ncccn2)CC1`, the entry is “inactive”; as for `Cc1ccccc1-n1c([C@H](C)Nc2nc(N)nc3nc[nH]c23)nc2cccc(C)c2c1=O`, 0.411 µM (active).
Still for that read-out and setting: as for `Cn1c(=O)n(-c2ccc(C(C)(C)C#N)cc2)c2c3cc(C#Cc4cccnc4)ccc3ncc21`, the figure is 0.0142 µM (active).
